Measured values from the supplement of paper PMC10849652.
Of roughly 7,900 targets only a part is listed; those with a hit were picked by preference. About 0.6% of all pairs of compound and target were hits.

Key:
Assay in all cases: log2 fold change, soluble protein after heating vs DMSO (PISA); higher = thermal stabilisation; K562 cells, 10 uM, 30 min; active = over 0.2 and 3.5 SD of the protein, either way, in both replicates (recomputed)
[1] = compound: C#Cc1cccc(Nc2ncnc3cc(OCCOC)c(OCCOC)cc23)c1 [erlotinib]
In short: (§1)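 K562 cells at 2×10^6 cells/mL were exposed to 10 μM compound for 30 min, then aliquots were heated for 3 min across 48°C-58°C, pooled, and extracted in PBS containing 0.5% NP-40 at 4°C. The supernatant after 21,000xg for 90 min was taken as soluble protein and measured by TMTpro 16plex LC-MS/MS with channel sums equalised. Thermal stability is reported relative to control samples, with values from duplicates. Fold changes are given on a log2 scale.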

[2] = compound: C/C(=N\NC(=O)C1=CC(=CC=C1)S(=O)(=O)N2CCOCC2)/C3=C(C=CC(=C3)Cl)O
In short: as §1

[3] = compound: C1=CC(=C(C=C1Cl)C2=NC3=NC=CN=C3C(=N2)NC4=CC=NC=C4)F
In short: as §1

[4] = compound: C1=CC(=CC=C1C2=NC3=C(N2)C=C(C=C3)C(=O)N)OC4=CC=C(C=C4)Cl
In short: as §1

[5] = compound: C1=CC2=C(C=CC(=C2)/C=C\3/C(=O)NC(=NCC4=CC=CS4)S3)N=C1
In short: as §1

[6] = compound: C1=CC2=NC=CN=C2C=C1/C=C/3\C(=O)NC(=O)S3
In short: as §1

[7] = compound: C1=CC=C2C(=C1)C3=NNC4=CC=CC(=C43)C2=O
In short: as §1

[8] = compound: C1CCN(C1)C(=O)NC2=CC=CC(=C2)NC3=NC=C(C(=N3)NCCC4=CN=CN4)Br
In short: as §1

[9] = compound: C1CN(CCC1(CC2=CC=C(C=C2)Cl)N)C3=NC=NC4=C3C=CN4
In short: as §1

[10] = compound: C1COCCN1CCN2C3=CC=CC=C3N=C2NC(=O)C4=CC(=CC=C4)[N+](=O)[O-] [IRAK-1-4 Inhibitor I]
In short: as §1

[11] = compound: C=CC(=O)N1CCC[C@@H](n2nc(-c3ccc(Oc4ccccc4)cc3)c3c(N)ncnc32)C1 [ibrutinib]
In short: as §1

[12] = compound: CC(=O)c1cnc2ccc(-c3cc(Cl)c(O)c(Cl)c3)nc2c1N[C@H]1CC[C@H](CN(C)C)CC1
In short: as §1

[13] = compound: CC(C)(O)CC(=O)NCCn1ccc2ncnc(Nc3ccc(Oc4cccc(C(F)(F)F)c4)c(Cl)c3)c21
In short: as §1

[14] = compound: CC(C)C1=C2N=C(C=C(N2N=C1)NCC3=CC=CC=C3)NCCCCCCN
In short: as §1

[15] = compound: CC(C)N(C[C@H]1O[C@@H](n2cnc3c(N)ncnc32)[C@H](O)[C@@H]1O)[C@H]1C[C@@H](CCc2nc3cc(C(C)(C)C)ccc3[nH]2)C1 [pinometostat]
In short: as §1

[16] = compound: CC1=C(C(CC(=O)N1)C2=CC=C(C=C2)C(F)(F)F)C(=O)NC3=C(C=C4C(=C3)C=NN4)F
In short: as §1

[17] = compound: CC1=C(C2=C(C=C1)C(=O)C3=CC=CC=C3N2CCCN)C
In short: as §1

[18] = compound: C1=CC=C(C=C1)C2=NC(=C(N2)C3=CC=NC=C3)C4=CC(=C(C=C4)Cl)O
In short: as §1

[19] = compound: CC(C)(C)Cn1c(N)nc2ccc(-c3[nH]c(C(C)(C)C)nc3-c3ccc(F)cc3)nc21 [ralimetinib]
In short: as §1

[20] = compound: CC(C)C[C@@H](C=O)NC(=O)[C@H](CC(C)C)NC(=O)[C@H](CC(C)C)NC(=O)OCc1ccccc1
In short: as §1

Measured: log2 fold change

PARP16 isoform 3 (UniProt Q8N5Y8)
Sequence of UniProt Q8N5Y8 (Q8N5Y8 whole entry, looked up): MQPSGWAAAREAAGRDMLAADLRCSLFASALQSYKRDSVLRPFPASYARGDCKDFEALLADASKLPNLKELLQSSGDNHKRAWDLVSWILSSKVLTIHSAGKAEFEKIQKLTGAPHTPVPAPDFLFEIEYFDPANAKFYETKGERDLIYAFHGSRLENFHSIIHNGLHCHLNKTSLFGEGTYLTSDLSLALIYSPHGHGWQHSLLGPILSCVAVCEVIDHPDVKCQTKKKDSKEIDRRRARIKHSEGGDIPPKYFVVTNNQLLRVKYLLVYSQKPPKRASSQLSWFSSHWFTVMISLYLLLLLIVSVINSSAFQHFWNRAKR
inactive: [1] 0.025 | [2] 0.049 | [3] -0.055 | [4] -0.018 | [5] -0.029 | [6] 0.102 | [7] -0.013 | [8] -0.026 | [9] 0.067 | [10] -0.036 | [11] -0.13 | [12] -0.003 | [13] 0.032 | [14] -0.012 | [15] -0.097 | [16] -0.009 | [17] -0.027

PITRM1 isoform 2 (UniProt Q5JRX3)
active: [19] 0.239
inactive: [1] -0.004 | [2] -0.008 | [3] 0.012 | [4] 0.005 | [5] 0.118 | [6] 0.007 | [18] 0.041 | [7] 0.03 | [8] 0.023 | [9] 0.153 | [10] 0.045 | [11] -0.045 | [12] -0.046 | [13] -0.173 | [14] -0.026 | [20] 0.062 | [15] -0.042 | [16] -0.013 | [17] 0.006

PRKAR2B (UniProt P31323)
Sequence of UniProt P31323 (P31323 whole entry, looked up): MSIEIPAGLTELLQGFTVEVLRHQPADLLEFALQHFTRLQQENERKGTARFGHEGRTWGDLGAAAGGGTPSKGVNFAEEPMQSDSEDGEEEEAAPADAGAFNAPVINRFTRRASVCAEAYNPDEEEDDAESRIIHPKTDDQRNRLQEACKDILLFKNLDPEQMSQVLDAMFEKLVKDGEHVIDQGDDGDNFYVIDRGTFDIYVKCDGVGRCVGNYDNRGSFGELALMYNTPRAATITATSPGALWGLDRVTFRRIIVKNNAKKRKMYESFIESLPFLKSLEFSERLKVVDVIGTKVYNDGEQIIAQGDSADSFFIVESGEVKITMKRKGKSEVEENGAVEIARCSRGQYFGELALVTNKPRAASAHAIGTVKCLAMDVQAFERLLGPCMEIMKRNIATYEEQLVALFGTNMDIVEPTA
active: [8] -0.449 | [9] -0.636 | [12] -0.833
inactive: [1] -0.017 | [2] 0.066 | [3] -0.082 | [4] 0.16 | [5] -0.004 | [6] 0.012 | [18] -0.058 | [7] -0.083 | [10] -0.038 | [11] -0.011 | [19] -0.039 | [13] -0.007 | [14] -0.068 | [20] 0.044 | [15] 0.108 | [16] -0.075 | [17] 0.022

PUM1 isoform 3 (UniProt Q14671)
Sequence of UniProt Q14671 (Q14671 whole entry, looked up): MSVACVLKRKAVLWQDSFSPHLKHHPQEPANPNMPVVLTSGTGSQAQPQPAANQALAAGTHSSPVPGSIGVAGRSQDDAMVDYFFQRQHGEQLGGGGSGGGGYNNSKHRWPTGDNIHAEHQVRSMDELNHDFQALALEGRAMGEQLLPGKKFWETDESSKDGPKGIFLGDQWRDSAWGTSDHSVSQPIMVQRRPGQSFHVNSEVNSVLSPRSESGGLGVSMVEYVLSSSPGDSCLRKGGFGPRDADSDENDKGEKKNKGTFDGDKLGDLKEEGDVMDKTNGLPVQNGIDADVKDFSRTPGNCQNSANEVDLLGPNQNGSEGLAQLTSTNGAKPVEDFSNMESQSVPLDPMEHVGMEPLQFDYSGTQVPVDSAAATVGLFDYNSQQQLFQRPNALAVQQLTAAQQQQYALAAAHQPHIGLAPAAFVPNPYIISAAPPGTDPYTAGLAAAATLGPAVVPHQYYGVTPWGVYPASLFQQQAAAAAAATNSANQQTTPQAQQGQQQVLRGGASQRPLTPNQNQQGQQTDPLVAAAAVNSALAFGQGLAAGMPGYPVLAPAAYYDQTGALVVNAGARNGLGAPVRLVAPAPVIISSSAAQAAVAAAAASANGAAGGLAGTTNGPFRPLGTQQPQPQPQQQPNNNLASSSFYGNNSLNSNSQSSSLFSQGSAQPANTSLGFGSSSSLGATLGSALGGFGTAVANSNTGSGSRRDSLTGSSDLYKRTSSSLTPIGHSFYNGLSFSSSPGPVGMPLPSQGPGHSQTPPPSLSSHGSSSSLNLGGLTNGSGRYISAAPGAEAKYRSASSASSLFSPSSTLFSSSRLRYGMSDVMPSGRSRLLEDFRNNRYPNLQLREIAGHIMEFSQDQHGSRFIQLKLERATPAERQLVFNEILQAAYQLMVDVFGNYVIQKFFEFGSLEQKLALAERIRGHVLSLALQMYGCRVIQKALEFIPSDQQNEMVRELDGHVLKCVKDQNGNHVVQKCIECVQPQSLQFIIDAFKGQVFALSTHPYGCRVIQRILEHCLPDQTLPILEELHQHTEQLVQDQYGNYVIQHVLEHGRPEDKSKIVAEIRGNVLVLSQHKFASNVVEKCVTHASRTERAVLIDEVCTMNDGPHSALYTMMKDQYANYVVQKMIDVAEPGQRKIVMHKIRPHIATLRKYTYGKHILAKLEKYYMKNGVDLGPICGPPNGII
inactive: [1] -0.023 | [2] 0 | [3] 0.04 | [4] 0.034 | [5] 0.047 | [6] 0.003 | [18] -0.013 | [7] 0.003 | [8] -0.057 | [9] 0.028 | [10] 0.004 | [11] 0.02 | [12] -0.097 | [19] 0.013 | [13] -0.022 | [14] -0.059 | [20] 0.02 | [15] 0.023 | [16] 0.006 | [17] 0.063

PMM1 (UniProt Q92871)
Sequence of UniProt Q92871 (Q92871 whole entry, looked up): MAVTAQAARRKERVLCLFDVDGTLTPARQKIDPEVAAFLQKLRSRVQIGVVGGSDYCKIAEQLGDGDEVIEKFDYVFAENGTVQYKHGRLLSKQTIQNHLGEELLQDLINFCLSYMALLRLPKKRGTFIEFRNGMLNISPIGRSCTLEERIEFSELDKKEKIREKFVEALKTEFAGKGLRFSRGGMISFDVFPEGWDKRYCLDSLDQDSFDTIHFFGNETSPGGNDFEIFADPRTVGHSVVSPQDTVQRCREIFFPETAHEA
inactive: [1] -0.021 | [2] -0.041 | [3] 0.004 | [4] 0.065 | [5] 0.1 | [6] 0.002 | [18] -0.007 | [7] -0.049 | [8] 0.001 | [9] 0.036 | [10] -0.06 | [11] 0.039 | [12] -0.011 | [19] -0.024 | [13] 0.014 | [14] 0.187 | [20] 0.019 | [15] -0.037 | [16] 0.02 | [17] 0.049

POLR2M (UniProt Q6EEV4)
Sequence of UniProt Q6EEV4 (Q6EEV4 whole entry, looked up): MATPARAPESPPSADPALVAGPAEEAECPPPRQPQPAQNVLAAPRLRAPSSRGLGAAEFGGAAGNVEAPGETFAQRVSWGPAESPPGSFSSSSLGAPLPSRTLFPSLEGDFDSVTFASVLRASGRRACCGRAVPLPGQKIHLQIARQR
inactive: [1] -0.044 | [2] 0.096 | [3] 0.242 | [4] 0.223 | [5] -0.006 | [6] -0.001 | [7] -0.048 | [8] -0.041 | [9] 0.024 | [10] -0.014 | [11] -0.075 | [12] -0.027 | [13] -0.091 | [14] 0.128 | [15] 0.005 | [16] 0.139 | [17] 0.209

PMVK (UniProt Q15126)
Sequence of UniProt Q15126 (Q15126 whole entry, looked up): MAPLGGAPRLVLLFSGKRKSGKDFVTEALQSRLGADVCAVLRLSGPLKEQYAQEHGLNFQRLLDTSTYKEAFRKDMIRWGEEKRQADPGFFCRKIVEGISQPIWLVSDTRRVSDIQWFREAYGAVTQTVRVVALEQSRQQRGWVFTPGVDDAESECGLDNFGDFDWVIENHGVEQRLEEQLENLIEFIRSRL
inactive: [1] 0.001 | [2] -0.518 | [3] 0.006 | [4] 0.042 | [5] 0.052 | [6] -0.045 | [7] -0.115 | [8] -0.006 | [9] 0.15 | [11] -0.039 | [12] -0.069 | [13] -0.072 | [14] -0.195 | [16] 0.15 | [17] 0.061

PTRH2 (UniProt Q9Y3E5)
Sequence of UniProt Q9Y3E5 (Q9Y3E5 whole entry, looked up): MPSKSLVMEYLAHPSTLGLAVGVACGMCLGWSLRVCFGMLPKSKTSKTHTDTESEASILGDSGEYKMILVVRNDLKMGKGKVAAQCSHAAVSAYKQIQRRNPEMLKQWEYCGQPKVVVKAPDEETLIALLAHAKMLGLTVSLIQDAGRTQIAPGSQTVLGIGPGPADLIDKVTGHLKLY
inactive: [1] 0.015 | [2] 0.048 | [3] 0.125 | [4] -0.002 | [5] 0.049 | [6] -0.004 | [18] 0.169 | [7] -0.022 | [8] -0.038 | [9] 0.007 | [10] 0.059 | [11] 0.031 | [12] 0.075 | [19] 0.085 | [13] -0.065 | [14] 0.062 | [20] -0.081 | [15] -0.033 | [16] -0.008 | [17] 0.017

PSMD12 (UniProt O00232)
Sequence of UniProt O00232 (O00232 whole entry, looked up): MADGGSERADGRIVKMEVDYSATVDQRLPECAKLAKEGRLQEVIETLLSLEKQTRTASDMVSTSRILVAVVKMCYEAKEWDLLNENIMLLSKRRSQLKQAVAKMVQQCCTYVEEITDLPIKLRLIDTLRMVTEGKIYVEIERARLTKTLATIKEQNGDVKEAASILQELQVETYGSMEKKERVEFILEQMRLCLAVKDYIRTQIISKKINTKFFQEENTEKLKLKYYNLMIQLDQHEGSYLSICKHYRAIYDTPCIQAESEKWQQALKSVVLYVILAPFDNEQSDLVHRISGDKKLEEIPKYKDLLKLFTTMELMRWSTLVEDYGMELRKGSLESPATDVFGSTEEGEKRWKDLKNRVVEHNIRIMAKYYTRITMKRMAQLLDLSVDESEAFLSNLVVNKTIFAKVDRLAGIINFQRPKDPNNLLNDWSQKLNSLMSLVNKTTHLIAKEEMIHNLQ
active: [20] -0.251
inactive: [1] -0.064 | [2] 0 | [3] -0.017 | [4] -0.003 | [5] -0.023 | [6] -0.016 | [18] 0.009 | [7] 0.066 | [8] -0.042 | [9] -0.049 | [10] -0.055 | [11] -0.022 | [12] 0.03 | [19] 0.004 | [13] -0.01 | [14] 0 | [15] 0.03 | [16] 0.007 | [17] 0.015

PSMC4 (UniProt P43686)
Sequence of UniProt P43686 (P43686 whole entry, looked up): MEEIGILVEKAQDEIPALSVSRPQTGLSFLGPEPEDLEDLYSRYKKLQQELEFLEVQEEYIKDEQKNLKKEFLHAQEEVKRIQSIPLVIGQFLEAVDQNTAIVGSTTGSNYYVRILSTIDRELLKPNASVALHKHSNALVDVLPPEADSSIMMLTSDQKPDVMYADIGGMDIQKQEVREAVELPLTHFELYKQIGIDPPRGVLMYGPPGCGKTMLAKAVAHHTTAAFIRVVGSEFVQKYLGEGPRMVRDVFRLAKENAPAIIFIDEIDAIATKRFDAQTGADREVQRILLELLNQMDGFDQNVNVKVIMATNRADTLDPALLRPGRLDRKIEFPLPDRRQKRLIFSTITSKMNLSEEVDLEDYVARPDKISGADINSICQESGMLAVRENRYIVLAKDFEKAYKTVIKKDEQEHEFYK
active: [20] -0.249
inactive: [1] -0.05 | [2] -0.092 | [3] -0.052 | [4] -0.004 | [5] -0.023 | [6] -0.032 | [18] -0.011 | [7] 0.006 | [8] 0.04 | [9] -0.041 | [10] -0.056 | [11] -0.012 | [12] 0.022 | [19] 0.014 | [13] 0.029 | [14] 0.034 | [15] 0.025 | [16] 0.02 | [17] 0.016

PRMT8 (UniProt Q9NR22)
inactive: [1] -0.008 | [2] 0.03 | [3] 0.159 | [4] -0.067 | [5] 0.099 | [6] -0.005 | [18] 0.122 | [7] 0.042 | [8] 0.012 | [9] 0.028 | [10] 0.045 | [11] -0.004 | [12] -0.012 | [19] 0.098 | [13] -0.014 | [14] 0.001 | [20] -0.073 | [15] 0.026 | [16] -0.027 | [17] 0.101

PTPMT1 (UniProt Q8WUK0)
active: [14] -0.579
inactive: [1] -0.009 | [2] -0.017 | [3] 0.202 | [4] 0.053 | [5] 0.009 | [6] 0.015 | [18] 0.03 | [7] 0.013 | [8] -0.001 | [9] -0.045 | [10] 0.018 | [11] -0.05 | [12] -0.131 | [19] -0.144 | [13] -0.083 | [20] 0.052 | [15] 0.013 | [16] 0.043 | [17] -0.057

PTPA (UniProt A6PVN8)
inactive: [1] -0.061 | [2] 0.21 | [3] -0.107 | [4] 0.367 | [5] 0.088 | [6] 0.031 | [18] 0.063 | [7] 0.065 | [8] 0.01 | [9] 0.031 | [11] 0.063 | [12] -0.241 | [19] -0.07 | [13] -0.052 | [14] 0.122 | [20] -0.002 | [16] 0.026 | [17] -0.104

PNN (UniProt Q9H307)
inactive: [1] 0.007 | [2] -0.001 | [3] 0.032 | [4] 0.024 | [5] 0.025 | [6] 0.085 | [18] -0.107 | [7] -0.11 | [10] 0.051 | [11] -0.047 | [12] -0.134 | [19] 0.032 | [13] 0.004 | [14] -0.146 | [20] 0.145 | [15] 0.124 | [16] 0.056

POLR2K (UniProt P53803)
inactive: [1] -0.081 | [2] 0.021 | [3] -0.037 | [4] 0.127 | [5] -0.017 | [6] 0.097 | [18] -0.1 | [7] -0.105 | [8] 0.005 | [9] 0.022 | [10] -0.041 | [11] 0.003 | [12] 0.059 | [19] -0.093 | [13] 0.028 | [20] 0.093 | [15] -0.092 | [16] -0.02 | [17] 0.027
active: [14] 0.429

PHLDB1 isoform 2 (UniProt Q86UU1)
Sequence of UniProt Q86UU1 (Q86UU1 whole entry, looked up): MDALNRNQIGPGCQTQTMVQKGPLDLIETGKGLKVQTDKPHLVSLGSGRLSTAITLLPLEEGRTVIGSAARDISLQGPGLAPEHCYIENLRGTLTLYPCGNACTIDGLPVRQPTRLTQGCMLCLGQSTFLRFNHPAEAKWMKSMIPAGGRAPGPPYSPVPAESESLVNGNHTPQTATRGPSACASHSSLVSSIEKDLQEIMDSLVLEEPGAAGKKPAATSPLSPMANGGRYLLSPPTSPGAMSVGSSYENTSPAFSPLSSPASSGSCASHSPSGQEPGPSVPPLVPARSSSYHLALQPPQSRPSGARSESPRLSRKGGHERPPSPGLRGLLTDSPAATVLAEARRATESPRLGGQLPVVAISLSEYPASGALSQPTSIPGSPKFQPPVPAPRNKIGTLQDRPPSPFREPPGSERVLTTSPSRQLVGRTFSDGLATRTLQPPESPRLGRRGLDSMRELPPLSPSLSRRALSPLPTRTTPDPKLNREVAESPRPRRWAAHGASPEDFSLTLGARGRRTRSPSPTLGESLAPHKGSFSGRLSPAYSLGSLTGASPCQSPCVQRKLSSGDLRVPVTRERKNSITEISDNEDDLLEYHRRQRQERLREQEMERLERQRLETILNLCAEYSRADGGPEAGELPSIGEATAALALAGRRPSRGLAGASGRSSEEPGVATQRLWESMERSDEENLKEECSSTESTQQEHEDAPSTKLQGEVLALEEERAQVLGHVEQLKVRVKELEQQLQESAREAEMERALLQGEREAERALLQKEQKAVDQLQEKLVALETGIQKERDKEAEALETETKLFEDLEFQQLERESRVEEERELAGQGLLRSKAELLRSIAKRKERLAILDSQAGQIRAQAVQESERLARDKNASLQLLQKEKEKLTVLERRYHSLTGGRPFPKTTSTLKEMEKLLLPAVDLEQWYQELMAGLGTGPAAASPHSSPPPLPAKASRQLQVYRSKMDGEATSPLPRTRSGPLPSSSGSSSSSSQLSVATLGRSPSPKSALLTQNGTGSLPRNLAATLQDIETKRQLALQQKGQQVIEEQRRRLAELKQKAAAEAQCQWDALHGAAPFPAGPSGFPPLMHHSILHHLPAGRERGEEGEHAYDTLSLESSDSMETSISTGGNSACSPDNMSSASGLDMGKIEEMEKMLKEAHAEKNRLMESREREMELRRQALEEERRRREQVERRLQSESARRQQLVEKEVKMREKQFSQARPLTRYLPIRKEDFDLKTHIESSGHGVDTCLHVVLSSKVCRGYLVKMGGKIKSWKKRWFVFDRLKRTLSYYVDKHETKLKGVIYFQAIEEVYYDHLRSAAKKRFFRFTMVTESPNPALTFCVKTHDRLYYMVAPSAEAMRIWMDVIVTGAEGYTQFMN
active: [12] -0.832
inactive: [1] -0.02 | [2] 0.03 | [3] 0.099 | [4] 0.027 | [5] 0.165 | [6] -0.093 | [18] 0.008 | [7] -0.125 | [8] -0.048 | [9] 0.025 | [10] 0.014 | [11] -0.055 | [19] 0.005 | [13] -0.053 | [14] -0.018 | [20] 0.016 | [15] -0.011 | [16] 0.091 | [17] 0.118

PDE6D (UniProt O43924)
inactive: [1] -0.094 | [2] 0.055 | [3] -0.082 | [4] -0.102 | [5] 0.078 | [6] 0.004 | [7] 0.115 | [8] 0.417 | [9] 0.028 | [10] 0.037 | [11] 0.086 | [12] -0.051 | [13] 0.003 | [14] 0.164 | [15] 0.017 | [16] -0.016 | [17] -0.01
